Test systems include HCT-15 colon; HT29 colon; SNB-75 CNS; SNB-19 CNS; U251 CNS; PC-3 prostate; SK-MEL-5 melanoma; UACC-62 melanoma; SK-MEL-28 melanoma.
Common to all, as to experiment: NCI-60 one-dose screen, 48 h (100 = growth as untreated, 0 = no growth, -100 = all killed)
What all share (settings): 10 µM unless noted

About 83,000 compounds went through this panel and 20% of them were active in at least one assay; those are over-represented in the sample as a whole.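 Results are percent growth after 48 hours of single-concentration exposure. 100 means growth as in untreated cells, lower positive values show inhibition; negative values down to -100 show cell death.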 Values without a mark were called inactive. Calls of active or inactive are those of the source. How the source made its calls: active means growth percent below 10; inactive means the rest.

Here are results for 13 molecules from PubChem BioAssay (NCI).

Consider `C=C(C)[C@@H]1CC[C@]2(c3nnc(-c4ccncc4)o3)CC[C@]3(C)[C@H](CC[C@@H]4[C@@]5(C)CCC(=O)NC(C)(C)[C@@H]5CC[C@]43C)[C@@H]12`, for which the growth in the assay with HCT-15 colon is 100%; in the assay with HT29 colon, 99.6%; with SNB-75 CNS, 93.7%; with SNB-19 CNS, 92.5%; with U251 CNS it was 96%; in the assay on PC-3 prostate, 69.5%. Besides, the growth is 90.1% in the assay on SK-MEL-5 melanoma, 79.7% in the assay on UACC-62 melanoma and 109% in the assay with SK-MEL-28 melanoma.

With `O=C(N/N=C\c1ccccc1O)C1CC1`, the growth in the assay on HCT-15 colon is 92.5%; in the assay on HT29 colon it was 107%; in the assay on SNB-75 CNS it was 98.1%; in the assay on SNB-19 CNS it was 101%; with U251 CNS, 103%; in the assay on PC-3 prostate, 92%. The growth is 109% in the assay on SK-MEL-5 melanoma, 102% with UACC-62 melanoma and 114% with SK-MEL-28 melanoma.

As for `CC1(C)C(=O)/C(=C\c2ccco2)C[C@]2(C)[C@H]3CC[C@@H]4[C@@H](C(=O)/C=C/c5ccco5)CC[C@@]4(C)[C@]3(C)CC[C@@H]12`, the growth in the assay with HCT-15 colon was 79.6%; with HT29 colon it was 75.7%; with SNB-75 CNS, 68.1%; in the assay on SNB-19 CNS it was 46.8%; in the assay on U251 CNS it was 50.7%; with PC-3 prostate, 80.4%. For the same molecule, the values for the growth in the assay with SK-MEL-5 melanoma, with UACC-62 melanoma and with SK-MEL-28 melanoma were -49.9% (active), 12.5% and 32.1%, respectively.

For the molecule `Cc1ccc(/C=C(\C#N)c2cc3ccccc3n2C)cc1`, the growth is 10.3% with HCT-15 colon; 17.1% in the assay with HT29 colon; 19.4% in the assay with SNB-75 CNS; 29.3% in the assay on SNB-19 CNS; 30.9% in the assay with U251 CNS; 36.1% in the assay on PC-3 prostate. Also, the results for the growth in the assay with SK-MEL-5 melanoma, with UACC-62 melanoma and in the assay with SK-MEL-28 melanoma were 23%, 20% and 65.4%, respectively.

With `Cc1ccc(Cc2cnc(NC(=O)/C=C/c3cccc(C)c3)s2)cc1`, the growth was 7.04% (active) with HCT-15 colon; 0.0384% (active) in the assay with HT29 colon; -23.6% (active) in the assay with SNB-75 CNS; 13.4% with SNB-19 CNS; 9.32% (active) with U251 CNS; 30.3% in the assay with PC-3 prostate. For the same molecule, the figures for the growth in the assay with SK-MEL-5 melanoma, in the assay on UACC-62 melanoma and in the assay on SK-MEL-28 melanoma were 12.6%, 16.3% and 50.3%, respectively.

In the case of `Cn1cc(-c2nc(-c3c[nH]c4ncccc34)cs2)c2cc(Br)ccc21`, the growth in the assay on HCT-15 colon is 64.2%; with HT29 colon, 70.5%; in the assay on SNB-75 CNS it was 80.5%; in the assay on SNB-19 CNS, 108%; in the assay on U251 CNS, 72.9%; in the assay on PC-3 prostate, 76.7%. For the same molecule, the growth was 91.8% in the assay on SK-MEL-5 melanoma, 80.5% with UACC-62 melanoma and 102% in the assay on SK-MEL-28 melanoma.

Regarding `Cc1cc2nc3c4cc(Cl)ccc4n(CCN(C)C)c3nc2cc1C`, the growth was -25.1% (active) in the assay on HCT-15 colon; 1% (active) in the assay with HT29 colon; 26.3% in the assay on SNB-75 CNS; 15.4% in the assay on SNB-19 CNS; 12.3% in the assay with U251 CNS; 27.2% in the assay with PC-3 prostate. The figures for the growth with SK-MEL-5 melanoma, in the assay with UACC-62 melanoma and with SK-MEL-28 melanoma were 41%, -70.7% (active) and -59.3% (active), respectively.

With `O=C(O)/C(=C/c1ccc(O)cc1)c1ccccc1`, the growth in the assay with HCT-15 colon was 104%; in the assay with HT29 colon, 104%; in the assay on SNB-75 CNS, 88.4%; in the assay on SNB-19 CNS, 99.7%; in the assay on U251 CNS, 93.7%; in the assay with PC-3 prostate it was 90.4%. For the same molecule, the growth is 95.5% with SK-MEL-5 melanoma, 107% with UACC-62 melanoma and 102% with SK-MEL-28 melanoma.

In the case of `C#Cc1cccc(NC(=O)C2CCCN(C(=O)CCl)C2)c1` (configuration not stated), the growth in the assay with HCT-15 colon is 25.2% [8.25 µM]; in the assay on HT29 colon, 83.9% [8.25 µM]; with SNB-75 CNS it was 91.9% [8.25 µM]; in the assay on SNB-19 CNS, 85.7% [8.25 µM]; in the assay with U251 CNS, 72% [8.25 µM]; in the assay on PC-3 prostate, 96.2% [8.25 µM]. The growth in the assay on SK-MEL-5 melanoma was 19.4% [8.25 µM]; in the assay on UACC-62 melanoma it was 44.2% [8.25 µM]; in the assay with SK-MEL-28 melanoma it was 102% [8.25 µM].

On to `Cn1c2c(c3ccc(Cl)cc31)-n1cccc1C2=O`, for which the growth in the assay on HCT-15 colon is 83.5%; in the assay on HT29 colon, 70.8%; in the assay with SNB-75 CNS it was 87.5%; in the assay with SNB-19 CNS, 85.5%; with U251 CNS, 89.3%; in the assay with PC-3 prostate, 101%. In addition, the values for the growth in the assay on SK-MEL-5 melanoma, in the assay with UACC-62 melanoma and with SK-MEL-28 melanoma were 98.4%, 89.8% and 109%, respectively.

As for `COc1cccc(NC(=O)c2sc3nc4c(cc3c2N)C(=O)CCC4)c1`, the growth was 15.7% with HCT-15 colon; 4.77% (active) in the assay with HT29 colon; -0.688% (active) in the assay with SNB-75 CNS; 41.6% with SNB-19 CNS; 14.3% in the assay on U251 CNS; 10.5% with PC-3 prostate. Also, the growth was 3.83% (active) with SK-MEL-5 melanoma, 34.5% in the assay with UACC-62 melanoma and 62.9% in the assay with SK-MEL-28 melanoma.

`CCc1ccc(-c2ccc(Nc3ccccc3)nn2)cc1S(N)(=O)=O`: the growth with HCT-15 colon is 65.3%; with HT29 colon, 68%; with SNB-75 CNS, 123%; in the assay with SNB-19 CNS, 105%; with U251 CNS, 80.8%; in the assay with PC-3 prostate, 60.6%. The growth with SK-MEL-5 melanoma was 79.8%; in the assay with UACC-62 melanoma, 81.1%; in the assay with SK-MEL-28 melanoma it was 87.7%.

`CC1(C)[C@@H](O)CC[C@]2(C)[C@H]3CC[C@@H]4[C@H]5[C@H](C(=O)/C=C/c6ccc(C(F)(F)F)cc6)CC[C@]5(CO)CC[C@@]4(C)[C@]3(C)CC[C@@H]12`: the growth in the assay on HCT-15 colon is 34.4%; in the assay with HT29 colon, 36.1%; in the assay with SNB-75 CNS it was 60%; in the assay on SNB-19 CNS, 61.1%; with U251 CNS, 53.6%; in the assay with PC-3 prostate, 43.9%. Besides, the growth in the assay with SK-MEL-5 melanoma was 13.1%; with UACC-62 melanoma, 36.5%; in the assay with SK-MEL-28 melanoma, 54.6%.
